In the library only some 19% were active in any assay of this set; here they are far more common.
RORg inh = qHTS for inhibitors of ROR gamma transcriptional activity. Nuclear receptor ROR-gamma (Mus musculus), P51450. Drosophila S2 Gal4-RORgamma UAS-luciferase reporter, 20 h. Potency, µM (top dose mostly 53.6 µM), for the others: at the top dose activity change, negative = inhibition, usual class: inhibitors. actives 5.4% (n = 310,000); note: nearly all actives have a fitted effect of over 60% in size
Target sequence (P51450 whole entry, looked up, the tested form may be a part): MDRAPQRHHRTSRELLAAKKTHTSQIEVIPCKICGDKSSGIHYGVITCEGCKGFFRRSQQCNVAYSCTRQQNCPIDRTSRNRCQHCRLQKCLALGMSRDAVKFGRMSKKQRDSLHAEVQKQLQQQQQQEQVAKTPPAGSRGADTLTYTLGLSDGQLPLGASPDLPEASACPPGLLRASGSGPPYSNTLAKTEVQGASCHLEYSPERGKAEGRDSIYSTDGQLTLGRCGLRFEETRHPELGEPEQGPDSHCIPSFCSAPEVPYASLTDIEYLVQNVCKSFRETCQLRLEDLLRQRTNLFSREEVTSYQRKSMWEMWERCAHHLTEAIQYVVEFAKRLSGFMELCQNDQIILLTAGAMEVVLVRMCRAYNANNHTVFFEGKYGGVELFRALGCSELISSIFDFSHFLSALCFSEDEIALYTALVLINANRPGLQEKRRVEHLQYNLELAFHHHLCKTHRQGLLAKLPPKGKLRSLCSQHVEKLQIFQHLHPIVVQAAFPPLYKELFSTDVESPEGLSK
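ROR gamma transcriptional activity was tracked as Gal4-UAS luciferase output in stably transfected Drosophila Schneider cells, with compound added 1 hr before 700 uM copper sulfate induction and a 20 hr ambient-temperature incubation.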
Gal4-VP16 FLuc = VP16 counterscreen qHTS for inhibitors of ROR gamma transcriptional activity | AID 2546, 2010 | Drosophila S2 Gal4-VP16 UAS-luciferase, luminescence, 20 h | Potency, µM (doses to about 53.6 µM), without a hit: top-dose activity, negative = inhibition, usual class: inhibitors | actives 3.5% (n = 310,000);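 note: Gal4-VP16 expression switched on by copper sulfate through the metallothionein promoter; nearly all actives have a fitted effect of over 50% in size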
TDP1 inh = qHTS Assay for Inhibitors of Tyrosyl-DNA Phosphodiesterase (TDP1) | Tyrosyl-DNA phosphodiesterase 1 (Homo sapiens), Q9NUW8 | recombinant TDP1, AlphaScreen DNA substrate cleavage | Potency, µM (titrated, usually from 130 µM), without a hit: at the top dose activity change, negative = inhibition, most hits filed as inhibitors | actives 0.28% (n = 350,000) | AID 485290, 2010; note: nearly all actives have a fitted effect of over 40% in size
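Recombinant E. coli-expressed Tdp1 (1 nM) preincubated with compound 15 min at RT, then 5'-biotin/3'-phosphotyrosine-FITC DNA substrate (15 nM) added for 5 min. AlphaScreen beads (10 ug/ml) added, 10 min RT; tyrosine-FITC cleavage read as signal loss.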
DT40 TDP1 CPT = qHTS for Inhibitors of human tyrosyl-DNA phosphodiesterase 1 (TDP1): qHTS in cells in presence of CPT; chicken DT40 Tdp1-/-;hTDP1 cells + 20 nM CPT, ATP luminescence, 48 h; Potency, µM (highest dose often 46.2 µM), for inactives: top-dose activity change, negative = growth inhibition, usual class: inhibitors; actives 12% (n = 420,000); AID 686979, 2013; note: nearly all actives have a fitted effect of over 55% in size
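Chicken DT40 Tdp1-/- cells complemented with human TDP1, 400 cells/well, exposed to compounds plus 20 nM camptothecin for at least 48 h at 37 C; viability read as ATP content by CellTiter-Glo luminescence.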
TDP1 cell noCPT = qHTS for Inhibitors of human tyrosyl-DNA phosphodiesterase 1 (TDP1): qHTS in cells in absence of CPT | DT40 Tdp1-/- hTDP1 cells, no CPT, ATP luminescence, 48 h | AID 686978, 2013 | Potency, µM (series often up to 46.2 µM), for the others: at the highest dose activity change, negative = growth inhibition, most hits filed as inhibitors | actives 15% (n = 420,000); note: nearly all actives have a fitted effect of over 55% in size
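A cellular qHTS used chicken DT40 cells lacking endogenous Tdp1 but carrying stably transfected human TDP1. Compounds were applied without camptothecin, and cell growth kinetics were judged by ATP-dependent luminescence after ≥48 hr.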
* = called active by the depositor; ? = inconclusive; / = not tested or not shown; [ ] = dose if it differs, or a comment. Calls come from the whole dose curve; as a rule, active = well fitted curve in the direction sought with a large enough effect; inconclusive = small, poorly fitted or top-dose-only effect, or another doubt; inactive = no such curve, though single readings can be large; an effect the other way counts as inactive or inconclusive. % is set by controls: 0 for no effect and ±100 for the full control effect; potency is the fitted concentration of half-maximal effect.

SMILES	RORg inh	Gal4-VP16 FLuc	TDP1 inh	DT40 TDP1 CPT	TDP1 cell noCPT
Nc1ccc(C(=O)NC2CCSc3ccccc32)cc1[N+](=O)[O-] (stereo not given)	?	7.94µM*	-0.4%	?	?
N#Cc1nc(COc2cccc(Cl)c2)oc1NCc1ccncc1	-1.6%	-10.0%	11.0%	-9.7%	-6.2%
CCOC(=O)c1[nH]c2cc(OC)c(OC)cc2c1NC(=O)CN1CCN(c2ccc(OC)cc2)C(C)C1 (stereo not given)	?	-29.7%	11.6%	/	/
COc1ccccc1Cc1c(-c2ccco2)nc2ccc(C)cn12	/	/	/	8.2µM*	8.2µM*
O=C(Cc1ccccc1)c1c[nH]c(C(=O)C(Cl)(Cl)Cl)c1	-15.0%	19.3%	/	2.91µM*	6.51µM*
CC1(C)CC(=O)c2c(O)cc(OCC(=O)NCCc3ccc(S(N)(=O)=O)cc3)cc2O1	-1.1%	-5.3%	/	-14.6%	-26.8%
CC(C)(C)NC(=O)NC(=O)CN1CCN(c2ccccc2O)CC1	33.2%	-13.7%	-1.2%	0.1%	-7.3%
O=C1NNC(c2ccccc2)=N/C1=C\c1ccccc1	-11.9%	7.7%	9.9%	13.9%	0.0%
O=C(CCCN1C(=O)/C(=C/c2ccccc2Cl)SC1=S)NNC(=O)c1ccccc1	3.16µM*	7.08µM*	0.0%	18.4µM*	16.4µM*
COC(=O)c1cccc(OCC(O)Cn2cnc3cc(C)c(C)cc32)c1 (stereo not given)	31.3%	?	5.1%	?	?
O=C(COC(=O)c1ccc([N+](=O)[O-])cc1)Nc1cccnc1Cl	/	/	/	-18.9%	0.9%
COc1ccc(NC(=O)CCCc2nnc3n(CCC(C)C)c(=O)c4sccc4n23)cc1Cl	/	/	5.1%	?	20.6µM*
N#C/C(=N/Nc1ccc([N+](=O)[O-])cc1)C(=N)N1CCCCC1	-1.0%	-12.3%	8.6%	-17.7%	-0.9%
C(=C\c1sc(Nc2ccccc2)n[n+]1-c1ccccc1)/c1ccccc1	/	/	/	5.17µM*	8.2µM*
Cn1c2nc(=O)n(-c3ccccc3)c(=O)c-2nc2c1CCCC2	/	/	/	20.6µM*	?
COC(c1ccccc1)c1nc2ccccc2[nH]c1=O (stereo not given)	0.8%	-12.1%	/	1.9%	0.0%
Cc1ccc(C)c(CN2CCC(n3nccc3NC(=O)CCCc3ccccc3)CC2)c1	-2.4%	2.2%	3.8%	?	?
O=C(c1ccc(NS(=O)(=O)c2ccccc2)cc1)N1CCOCC1	26.3%	-7.7%	/	6.5%	10.3µM*
Cc1cc(C)c(S(=O)(=O)N2CCCC(C(=O)NCc3cccnc3)C2)c(C)c1 (stereo not given)	?	?	2.6%	16.4µM*	20.6µM*
Cn1c(N/N=C2\CCCc3ccccc32)nc2c1c(=O)n(Cc1ccccc1)c(=O)n2C	1.2%	0.4%	4.1%	23.1µM*	?
O=[N+]([O-])c1ccc(-c2cn(-c3ccccc3)c(=S)[nH]2)cc1	?	?	4.4%	8.4%	?
COc1cccc(-c2nc(N3CCCCC3)c3ccccc3n2)c1O	/	/	/	25.9µM*	20.6µM*
COc1ccc(-c2nc3c(C)cc(Br)cn3c2CC(C)(C)C)cc1OC	/	/	/	-22.0%	-21.6%
O=C(COC(=O)c1cccc([N+](=O)[O-])c1)NC1CCCC1	0.3%	-9.1%	/	-3.2%	9.1%
O=c1c2c(nc3c(-c4ccccc4)c[nH]n13)CCCC2	10µM*	?	9.1%	23.1µM*	23.1µM*
SMILES	RORg inh	Gal4-VP16 FLuc	TDP1 inh	DT40 TDP1 CPT	TDP1 cell noCPT
COc1ccccc1-c1nnc(NC(=O)c2ccc(S(=O)(=O)N(C)C)cc2)o1	0.708µM*	0.631µM*	7.0%	?	23.1µM*
COc1ccc(C(=O)Nc2ccc3nc(N4CCCCC4)cc(C)c3c2)c(OC)c1	0.5%	4.5%	-2.9%	-23.5%	?
COC(=O)C1=C(C)N(CCc2ccccc2)C(=O)/C1=C\c1ccco1	-92.5%	?	-1.1%	?	?
Cc1ccc(O)c(C(=O)c2cnn(C(=O)COc3ccc(Cl)cc3)c2)c1	?	?	2.7%	-27.7%	-26.7%
Oc1c(CN2CCOCC2)cc(CN2CCOCC2)c(O)c1O	/	/	/	18.4µM*	?
Cn1c(=O)[nH]c(=O)c2c1nc(Br)n2CCC(=O)c1ccccc1	1.1%	1.8%	5.1%	?	16.4µM*
Cc1ccc(S(=O)(=O)N2Cc3ccccc3CC2C(=O)Nn2cnnc2)cc1 (stereo not given)	-16.4%	0.8%	5.1%	-4.0%	-11.3%
COc1ccc(C(=O)NNC(=O)c2ccc3ccccc3c2O)cc1	/	/	1.9%	-24.3%	-17.8%
Cc1cccc(NC(=O)c2cc3c(=O)n(Cc4ccco4)ccc3nc2C)c1	/	/	4.5%	?	?
Cc1ccc(-n2ncc(C(=O)N3CCC(c4ccccc4)C3)c2C2CCN(C(=O)OC(C)(C)C)CC2)cc1 (stereo not given)	/	/	2.1%	14.6µM*	23.1µM*
O=C1CN(C(=O)c2cccc(Br)c2)c2ccccc2N1	-2.8%	-7.2%	3.8%	14.6µM*	11.6µM*
COc1ccc(CCNc2nc3cc(OC)c(OC)cc3c3nc(-c4ccccc4)nn23)cc1OC	/	/	0.0%	5.8µM*	2.91µM*
Cc1oc(-c2ccccc2Cl)nc1CS(=O)(=O)CC(=O)NCCN1CCOCC1	-0.9%	7.3%	/	-1.8%	-9.7%
COc1ccc2sc(-c3ccc(SC)cc3)c(C#CCO)c2c1	/	/	-8.2%	18.4µM*	?
COCCn1nnnc1C(c1cccs1)N1CCN(c2nc3ccccc3s2)CC1 (stereo not given)	13.1%	-4.2%	3.1%	?	23.1µM*
CN1CCN(c2ccc(S(=O)(=O)N3CCCCC3)cc2NC(=O)CSC(C)(C)C)CC1	/	/	/	-1.2%	-12.1%
CCOc1ccccc1NC(=O)C1CCN(S(=O)(=O)c2c(C)noc2/C=C/c2ccco2)CC1	/	/	4.7%	?	18.4µM*
O=C(NCCc1c[nH]c2ccccc12)c1cnc2n(c1=O)CCS2	?	5.9%	7.8%	-9.5%	4.5%
O=C(COc1ccc(S(=O)(=O)N2CCCC2)cc1)N1CCN(c2ccccc2F)CC1	?	-4.7%	5.1%	?	?
CCN=c1scc(C)n1/N=C/c1cc(Br)c(O)c(OC)c1	2.2%	-15.1%[10 µM]	7.9%	-25.8%	?
O=C(NNC(=S)Nc1ccc(Cl)c(Cl)c1)c1ccccn1	?	-11.9%	2.5%	2.91µM*	1.46µM*
C=C(C)C(=O)OCC(O)COc1ccc(C(C)(C)c2ccc(OCC(O)COC(=O)C(=C)C)cc2)cc1 (stereo not given)	/	/	/	16.4µM*	20.6µM*
CC(=O)OCC(=O)[C@H]1CC[C@H]2[C@@H]3CCC4=CC(=O)CC[C@]4(C)[C@H]3CC[C@]12C	16.0%	-5.4%	7.2%	?	?

From PubChem
